Test results: PubChem BioAssay (NCI)
Compounds without any hit were thinned out: in the full panel of roughly 83,000, 20% have a hit.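 Percent growth is the endpoint: 0 to 100 indicates growth inhibition (40 means 60% inhibition), 0 means no net growth, and negative values indicate cell death.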 The source made the active and inactive calls. The calls were made as follows: active = growth percent below 10; inactive = the rest.

Tested on: NCI-H23 lung
Test: NCI-60 one-dose screen, 48 h (100 = growth as untreated, 0 = no growth, -100 = all killed)
Conditions: 10 µM unless noted

| SMILES | growth |
| --- | --- |
| CCCCCC(/C=N\NC(=S)N/N=C/C(=C/c1ccccc1)CCCCC)=C\c1ccccc1 | 70.6% (inactive) |
| O=C(c1nn(-c2ccccc2)c2c1CC(NCc1ccc(F)cc1)CC2)N1CCCCC1 (stereo unspecified) | 95.3% (inactive) |
| CCOC(=O)c1cc2c(n1Cc1cc(OC)c(OC)c(OC)c1)-c1nc(N)sc1CCC2 | 62.9% (inactive) |
| COC(=O)CC[C@H](C)[C@H]1CC[C@H]2[C@@H]3CC[C@@H]4CC5(CC[C@]4(C)[C@H]3CC(=O)[C@]12C)Nc1ccccc1NC5=NC(C)(C)C (stereo partly specified) | 72.8% (inactive) |
| CCN(CC)CCCCCNc1cc(OC(=O)c2ccc(Cl)cc2)cc2cccnc12 | 93.9% (inactive) |
| CC1CCc2c(C(=O)Nc3ncc(Cc4cccc([N+](=O)[O-])c4)s3)csc2C1 (stereo unspecified) | 36.6% (inactive) |
| COCCNC(=O)Nc1ccc2nc(-c3cccs3)c(-c3cccs3)nc2c1 | 90% (inactive) |
| OCCn1cc(-c2nc(-c3c[nH]c4ncccc34)cs2)c2cc(F)ccc21 | 76.2% (inactive) |
| N#Cc1ccc(O)c(C2=NCC(c3ccccc3)O2)c1 (stereo unspecified) | 44.6% (inactive) |
| C#CCOC(=O)/C=C/c1cn(-c2ccccc2)nc1-c1ccc(OC)cc1 | 89.1% (inactive) |
| CCCC/C(CC)=N\NS(=O)(=O)c1ccc([N+](=O)[O-])cc1 | 95.9% (inactive) |
| Nc1n[nH]c2cccc(C#Cc3cccc(NC(=O)c4cc(F)cc(C(F)(F)F)c4)c3)c12 | 65.8% (inactive) |
| O=C1/C(=C/c2ccccc2O)CC/C1=C\c1ccccc1O | 59.8% (inactive) |
| Cn1cc(-c2csc(-c3cn(C(=O)OC(C)(C)C)c4ccc(Br)cc34)n2)c2ccnc(Cl)c21 | 81.7% (inactive) |
| O=C(Nc1cccc(-c2ccc(N3CCOCC3)nn2)c1)Nc1cccc(C(F)(F)F)c1 | 70.4% (inactive) |
| COc1cc(-c2nccc3[nH]c(-c4ccc5cc[nH]c5c4)nc23)cc(OC)c1OC | 26.1% (inactive) |
| C=CC[Se]C(=O)Cc1c(C)n(C(=O)c2ccc(Cl)cc2)c2ccc(OC)cc12 | -18.2% (active) |
| Cc1cc(C(=O)O)c(C)n1-c1cccc(C(=O)O)c1 | 78.7% (inactive) |
| COCCOc1cc2ncnc(N3CCN(c4cc(S(C)(=O)=O)c(C)cc4Cl)CC3)c2cc1OCCOC | 81.9% (inactive) |
| O=C(N(c1ccccc1)c1ccccc1)n1cc(I)c2nc(Cl)nc(Cl)c21 | 72.6% (inactive) |
| C=CCn1c(SCC(=O)Nc2ccc(C(=O)/C=C/c3ccc(Cl)cc3)cc2)nnc1-c1ccc(Br)cc1 | 83.7% (inactive) |
| C=CCN=c1sc2c(n1NC(=O)c1cc3ccc1CCc1ccc(cc1)CC3)C(=O)c1ccccc1C2=O | -34.1% (active) |
| Nc1c(C(=O)Nc2ccccc2F)sc2nc3c(cc12)CCCC3 | 51.2% (inactive) |
| COc1ccc(/C=N\Nc2nc(SCCC(C)C)nc(-c3ccc(OC)cc3)c2C#N)cc1 | 72.1% (inactive) |
| CC(C)=CCCC(C)c1ccc(C)c2c1OCN(CCCCCO)C2 (stereo unspecified) | 91.3% (inactive) |
| CCCCCN1C(=O)/C(=c2\sc3n(c2=O)C2C(NN=3)N(CC)C(=O)N2CC)c2ccccc21 (stereo unspecified) | 12.1% (inactive) |

Tested on: NCI-H226 lung
Test: as above
Conditions: 10 µM unless noted

| SMILES | growth |
| --- | --- |
| O=c1c2ccccc2n2cnc3ccc(Cl)c1c32 | 93.9% (inactive) |
| CCN(CC)CC(O)COc1c(Br)c(Br)c(Br)c2c1OC(C)(C)C2 (stereo unspecified) | 46.4% (inactive) |
| N#Cc1c(-c2ccccc2)cc(-c2ccccc2)n(CCCC(=O)Nc2ccccc2N)c1=O | 73.9% (inactive) |
| CC1OC(n2c3ccccc3c3c4c(c5c6ccccc6[nH]c5c32)C(=O)N(CCN2CCCC2)C4=O)CC(O)C1O (stereo unspecified) | 43.1% (inactive) |
| CCOC(=O)NC(C)C | 112% (inactive) |
| COc1ccc2[nH]c(C(=O)N3CCN(C(=O)OCc4ccc5c(Cl)cc(Cl)c(O)c5n4)CC3)cc2c1 | -4.54% (active) |
| O=C(/C=C/c1ccccc1)Nc1ncc(Cc2ccccc2Cl)s1 | 48.6% (inactive) |
| COC12C=C/C(=C(/C(=O)OCc3ccncc3)C(=O)CCCCCCCCC3(OC)C=C/C(=C(/C(=O)OCc4ccncc4)C(=O)CCCCCCCC1)O3)O2 | -64.7% (active) |
| CC(C)=CC(=O)OCC(=O)O[C@@H]1C[C@]2(C(C)C)O[C@@]1(C)[C@@H]1CC[C@@H](C)[C@H]1[C@@H]2OC(=O)/C=C/c1ccccc1 | 55.5% (inactive) |
| COc1ccc(Cc2cnc(NC(=O)c3cc(C)oc3C)s2)cc1 | 70.7% (inactive) |
| NC(Cc1ccc(O)c([N+](=O)[O-])c1)C(=O)O (stereo unspecified) | 101% (inactive) |
| CC(C)COc1nc2c(c(=O)n(C)c(=O)n2C)n1C | 94.5% (inactive) |
| CCc1ccccc1-n1c(-c2ccc(OC)cc2)cc(-c2ccc(OC)cc2)c(C#N)c1=O | 95.9% (inactive) |
| CCCCCOC(=O)c1c(C)[nH]c(/C=C2\N=C(c3ccc[nH]3)C=C2OC)c1C | -74.8% (active) |
| CCCCCC(/C=N\NC(=S)N/N=C/C(=C/c1ccccc1)CCCCC)=C\c1ccccc1 | 89.8% (inactive) |
| O=C(c1nn(-c2ccccc2)c2c1CC(NCc1ccc(F)cc1)CC2)N1CCCCC1 (stereo unspecified) | 103% (inactive) |
| CCOC(=O)c1cc2c(n1Cc1cc(OC)c(OC)c(OC)c1)-c1nc(N)sc1CCC2 | 73.4% (inactive) |
| COC(=O)CC[C@H](C)[C@H]1CC[C@H]2[C@@H]3CC[C@@H]4CC5(CC[C@]4(C)[C@H]3CC(=O)[C@]12C)Nc1ccccc1NC5=NC(C)(C)C (stereo partly specified) | 65.4% (inactive) |
| CCN(CC)CCCCCNc1cc(OC(=O)c2ccc(Cl)cc2)cc2cccnc12 | 105% (inactive) |
| CC1CCc2c(C(=O)Nc3ncc(Cc4cccc([N+](=O)[O-])c4)s3)csc2C1 (stereo unspecified) | 54.1% (inactive) |

| SMILES | growth |
| --- | --- |
| COCCNC(=O)Nc1ccc2nc(-c3cccs3)c(-c3cccs3)nc2c1 | 92.8% (inactive) |
| OCCn1cc(-c2nc(-c3c[nH]c4ncccc34)cs2)c2cc(F)ccc21 | 48.4% (inactive) |
| N#Cc1ccc(O)c(C2=NCC(c3ccccc3)O2)c1 (stereo unspecified) | 68% (inactive) |
| C#CCOC(=O)/C=C/c1cn(-c2ccccc2)nc1-c1ccc(OC)cc1 | 81.6% (inactive) |
| CCCC/C(CC)=N\NS(=O)(=O)c1ccc([N+](=O)[O-])cc1 | 93.4% (inactive) |
| Nc1n[nH]c2cccc(C#Cc3cccc(NC(=O)c4cc(F)cc(C(F)(F)F)c4)c3)c12 | 46.6% (inactive) |
| O=C1/C(=C/c2ccccc2O)CC/C1=C\c1ccccc1O | 82.9% (inactive) |
| Cn1cc(-c2csc(-c3cn(C(=O)OC(C)(C)C)c4ccc(Br)cc34)n2)c2ccnc(Cl)c21 | 73.3% (inactive) |
| O=C(Nc1cccc(-c2ccc(N3CCOCC3)nn2)c1)Nc1cccc(C(F)(F)F)c1 | 61.8% (inactive) |
| COc1cc(-c2nccc3[nH]c(-c4ccc5cc[nH]c5c4)nc23)cc(OC)c1OC | 19.3% (inactive) |
| C=CC[Se]C(=O)Cc1c(C)n(C(=O)c2ccc(Cl)cc2)c2ccc(OC)cc12 | -20.5% (active) |
| Cc1cc(C(=O)O)c(C)n1-c1cccc(C(=O)O)c1 | 100% (inactive) |
| COCCOc1cc2ncnc(N3CCN(c4cc(S(C)(=O)=O)c(C)cc4Cl)CC3)c2cc1OCCOC | 81.4% (inactive) |
| O=C(N(c1ccccc1)c1ccccc1)n1cc(I)c2nc(Cl)nc(Cl)c21 | 71.8% (inactive) |
| C=CCn1c(SCC(=O)Nc2ccc(C(=O)/C=C/c3ccc(Cl)cc3)cc2)nnc1-c1ccc(Br)cc1 | 80.7% (inactive) |
| C=CCN=c1sc2c(n1NC(=O)c1cc3ccc1CCc1ccc(cc1)CC3)C(=O)c1ccccc1C2=O | 48.5% (inactive) |
| Nc1c(C(=O)Nc2ccccc2F)sc2nc3c(cc12)CCCC3 | 63.5% (inactive) |
| COc1ccc(/C=N\Nc2nc(SCCC(C)C)nc(-c3ccc(OC)cc3)c2C#N)cc1 | 88.9% (inactive) |
| CC(C)=CCCC(C)c1ccc(C)c2c1OCN(CCCCCO)C2 (stereo unspecified) | 98.4% (inactive) |
| CCCCCN1C(=O)/C(=c2\sc3n(c2=O)C2C(NN=3)N(CC)C(=O)N2CC)c2ccccc21 (stereo unspecified) | 9.26% (active) |
